Legend:
Test in all cases: growth inhibition (% activity, log2 RLU normalised to DMSO / staurosporine); higher = more growth inhibition
Details in all cases: 33 µM
DIPGX29 = system: DIPGX29 (H3.3 K27M diffuse intrinsic pontine glioma line)
Outline: (§1)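 For each approved drug, the growth-inhibition value is the replicate median of per-plate normalised CellTiter-Glo data. Luminescence was log2-transformed and expressed as % activity between solvent and positive control wells. Drugs were applied in triplicate at a single final concentration of about 33 μM for 7 days at 37 °C, 5% CO2 to pHGG cell lines and H9-derived neural stem cells.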

DIPGX37 = system: DIPGX37 (H3.3 K27M diffuse intrinsic pontine glioma line)
Outline: as §1

DIPGX7 = system: DIPGX7 (H3.3 K27M diffuse intrinsic pontine glioma line)
Outline: as §1

DIPGX9 = system: DIPGX9 (diffuse intrinsic pontine glioma line)
Outline: as §1

HGGX39 = system: HGGX39 (paediatric high-grade glioma line)
Outline: as §1

HGGX6 = system: HGGX6 (H3.3 G34R paediatric high-grade glioma line)
Outline: as §1

HNSC = system: HNSC
Outline: as §1

SUDIPGIV = system: SUDIPGIV (diffuse intrinsic pontine glioma line)
Outline: as §1

SUDIPGVI = system: SUDIPGVI (diffuse intrinsic pontine glioma line)
Outline: as §1

SUDIPGXIII = system: SUDIPGXIII (diffuse intrinsic pontine glioma line)
Outline: as §1

SMILES | growth inhibition (DIPGX29) | growth inhibition (DIPGX37) | growth inhibition (DIPGX7) | growth inhibition (DIPGX9) | growth inhibition (HGGX39) | growth inhibition (HGGX6) | growth inhibition (HNSC) | growth inhibition (SUDIPGIV) | growth inhibition (SUDIPGVI) | growth inhibition (SUDIPGXIII)
C[C@@H]1O[C@@H]1P(=O)(O)O | -0.0235% | -0.548% | -0.0992% | 1.37% | 2.18% | 1.12% | 0.39% | -0.299% | 0.0548% | 1.68%
COc1cc(NC(C)CCCN)c2ncccc2c1 (stereo not given) | 19.8% | 14% | 29.6% | 24.2% | 13% | 25.5% | 66.1% | 25.4% | 28.3% | 11.9%
CC(C)(C)c1nc(-c2cccc(NS(=O)(=O)c3c(F)cccc3F)c2F)c(-c2ccnc(N)n2)s1 | 0.794% | 4.39% | 2.8% | 1.94% | 5.46% | 4.05% | 22.9% | -0.469% | -1.37% | -0.13%
C[C@@H]1CN(c2c(F)c(F)c3c(=O)c(C(=O)O)cn(C4CC4)c3c2F)C[C@H](C)N1 | -1.92% | -8.88% | -0.67% | -1.75% | 1.32% | -0.41% | 1.66% | -2.13% | -5.84% | -3.56%
CCOC(=O)n1ccn(C)c1=S | 1.7% | 2.04% | 0.732% | 1.21% | 0.889% | 2.62% | 0.384% | -0.192% | 2.2% | -16.1%
Nc1ncn([C@H]2C[C@H](O)[C@@H](CO)O2)c(=O)n1 | 2.35% | 0.227% | 3.51% | 4.93% | 4.99% | 3.19% | 27.6% | 5.46% | 2.19% | 1.68%
CN(Cc1cc(Br)cc(Br)c1N)C1CCCCC1 | 2.48% | 1.22% | 4.28% | 3.08% | 5.14% | 1.81% | 7.22% | 3.97% | 3.03% | -1.94%
CO/N=C(\C(=O)N[C@@H]1C(=O)N2C(C(=O)OCOC(=O)C(C)(C)C)=C(/C=C\c3scnc3C)CS[C@H]12)c1csc(N)n1 | -0.112% | 1.84% | 0.192% | -1.35% | 1.82% | -1.1% | 0.492% | 0.557% | 0.818% | -0.304%
O=C(Nc1cccc2c(=O)cc(-c3nnn[nH]3)oc12)c1ccc(OCCCCc2ccccc2)cc1 | 2.7% | 2.86% | 2.31% | 0.614% | 2.23% | -2.27% | 52.4% | 2.11% | 1.62% | 2.22%
CCCc1nn(C)c2c(=O)[nH]c(-c3cc(S(=O)(=O)N4CCN(C)CC4)ccc3OCC)nc12 | 0.246% | -4.11% | 0.899% | -0.0138% | 0.834% | -0.171% | 0.834% | -2.48% | 0.71% | -0.097%
CC(C)CN(C[C@@H](O)[C@H](Cc1ccccc1)NC(=O)O[C@H]1CO[C@H]2OCC[C@H]21)S(=O)(=O)c1ccc(N)cc1 | -2.82% | -0.683% | -0.244% | -0.934% | -1.58% | 0.0431% | -4.53% | -3.11% | -1.79% | 1.1%
NC(CO)(CO)CO | 0.378% | 1.73% | 0.549% | 1.18% | 1.76% | 0.412% | 0.671% | 1.48% | 2.52% | 0.677%
CC(C)[C@H](N)C(=O)OCC(CO)OCn1cnc2c(=O)[nH]c(N)nc21 (stereo not given in full) | -0.214% | 1.96% | -0.125% | 0.141% | 0.816% | -2.7% | 0.0503% | 0.2% | -2.51% | 1.45%
Nc1nc(Cl)nc2c1ncn2[C@H]1C[C@H](O)[C@@H](CO)O1 | 18.6% | 8.52% | 14.4% | 39.6% | 16.4% | 14.2% | 55.2% | 41.7% | 5.86% | 17%
CN[C@H]1CC[C@@H](c2ccc(Cl)c(Cl)c2)c2ccccc21 | 13.3% | 6.8% | 6.25% | 4.32% | 7.5% | 7.73% | 55% | 3.54% | 6.72% | 1.68%
CC(C)NCC(O)COc1ccc(COCCOC(C)C)cc1 (stereo not given) | -3.23% | -0.456% | -0.461% | -0.782% | -1.74% | -3.85% | -7.27% | -3.11% | -2.42% | -1.46%
C=CC[C@@H]1/C=C(\C)C[C@H](C)C[C@H](OC)[C@H]2O[C@@](O)(C(=O)C(=O)N3CCCC[C@H]3C(=O)O[C@H](/C(C)=C/[C@@H]3CC[C@@H](O)[C@H](OC)C3)[C@H](C)[C@@H](O)CC1=O)[C@H](C)C[C@@H]2OC | 1.19% | -1.52% | 3.82% | 4.63% | 9.14% | 3.03% | 6.43% | 4.72% | 5.58% | 2.59%
Cc1cn(-c2cc(NC(=O)c3ccc(C)c(Nc4nccc(-c5cccnc5)n4)c3)cc(C(F)(F)F)c2)cn1 | 2.27% | 3.07% | 4.89% | 1.74% | 3.66% | 2.75% | 4.26% | 1.93% | 2.31% | -2.01%
CCCCOc1ccc(C(=O)CCN2CCCCC2)cc1 | 3.95% | 1.81% | 13% | 3.6% | 8.09% | 7.94% | 6.88% | 0.947% | 1.6% | 1.44%
Cn1c(=O)c2c(ncn2CC(O)CO)n(C)c1=O (stereo not given) | 1.16% | 3.99% | 1.95% | 1.42% | 2.44% | -0.962% | 2.09% | 1.65% | 3.1% | -0.692%
CCCCc1nc(Cl)c(CO)n1Cc1ccc(-c2ccccc2-c2nnn[nH]2)cc1 | 1.53% | -1.24% | -0.599% | 0.985% | 0.264% | 1.5% | 2.21% | 0.0281% | 1.16% | 0.404%

SMILES | growth inhibition (DIPGX29) | growth inhibition (DIPGX37) | growth inhibition (DIPGX7) | growth inhibition (DIPGX9) | growth inhibition (HGGX39) | growth inhibition (HGGX6) | growth inhibition (HNSC) | growth inhibition (SUDIPGIV) | growth inhibition (SUDIPGVI) | growth inhibition (SUDIPGXIII)
Cc1cc(C(C)(C)C)c(O)c(C)c1CC1=NCCN1 | 0.231% | 3.01% | 1.52% | 2.19% | 1.3% | 0.112% | 0.146% | 1.18% | 1.88% | 0.459%
O=P(O)(O)C(O)(Cn1ccnc1)P(=O)(O)O | 0.235% | 2.6% | 0.072% | 1.97% | 2.08% | 1.84% | 1.26% | 1.08% | 4.43% | -0.376%
C=CCc1cc(OC)c(O)c(C(=O)NCCO)c1 | -2.1% | 0.086% | -1.32% | 0.81% | -1.9% | -0.129% | -0.87% | -1.83% | 0.104% | -0.0438%
COc1cc2ncnc(Nc3ccc(F)c(Cl)c3)c2cc1OCCCN1CCOCC1 | 3.09% | -0.0268% | 1.03% | -0.279% | 1.46% | 4.13% | -1.23% | -5.34% | -6.03% | 0.759%
CC[C@H](C)C[C@H](C)CCCCCCCCC(=O)N[C@H]1C[C@@H](O)[C@@H](NCCN)NC(=O)[C@@H]2[C@@H](O)CCN2C(=O)[C@H]([C@H](O)CCN)NC(=O)[C@H]([C@H](O)[C@@H](O)c2ccc(O)cc2)NC(=O)[C@@H]2C[C@@H](O)CN2C(=O)[C@H]([C@@H](C)O)NC1=O | -0.204% | -0.0661% | 3.78% | 1.06% | 2.93% | -1.44% | 7.21% | -1.11% | -4.4% | 0.336%
CC=CC1=C(C(=O)O)N2C(=O)[C@@H](NC(=O)[C@H](N)c3ccc(O)cc3)[C@H]2SC1 | -1.6% | 0.508% | -0.595% | 0.543% | -1.99% | 1.84% | -1.83% | -0.89% | 0.277% | -12.4%
O=C(O)c1cc(=O)c2c(OCC(O)COc3cccc4oc(C(=O)O)cc(=O)c34)cccc2o1 | -1.5% | 1.34% | -1.58% | 0.155% | -0.164% | 1.99% | -1.63% | -0.417% | -0.328% | 1.77%
CNCC[C@H](Oc1cccc2ccccc12)c1cccs1 | 3.5% | 4.35% | 4.07% | 2.42% | 5.92% | 4.8% | 16.9% | 2.42% | 4.44% | -1.12%
N[C@@H](CSCCCO)C(=O)O | -3.76% | -2.47% | 0.0116% | -2.7% | -4.4% | -5.11% | 22.1% | -4.19% | -9.19% | -0.641%
CN1CCN2c3ncccc3Cc3ccccc3C2C1 (stereo not given) | -2.74% | -1.56% | -0.7% | -1.19% | 1.93% | -2.31% | 2.94% | -0.123% | -5.43% | -0.736%
O=C1[C@@H]2[C@H]3CC[C@H](C3)[C@@H]2C(=O)N1C[C@@H]1CCCC[C@H]1CN1CCN(c2nsc3ccccc23)CC1 | -3.28% | 0.212% | 1.18% | -1.28% | 2.33% | 1.59% | 2.62% | -0.0151% | 0.346% | 2.16%
N=C(N=C(N)N)N1CCOCC1 | 0.894% | 3.09% | 0.853% | 1.87% | 2.32% | 0.804% | 0.723% | -0.801% | 2.92% | -0.103%
CC(O)(P(=O)(O)O)P(=O)(O)O | -0.191% | 1.06% | -0.11% | -0.168% | -1.7% | 1.43% | -0.64% | -0.506% | 1.73% | 0.673%
CCCCNc1cc(C(=O)O)cc(S(N)(=O)=O)c1Oc1ccccc1 | -3.49% | -2.83% | -0.851% | -2.74% | -2.98% | -3.62% | -3.52% | -5.34% | -8.55% | -2.43%
Nc1c2c(nc3ccccc13)CCCC2 | -2.45% | 1.21% | -2.4% | -0.673% | -0.0323% | -0.396% | -4.73% | 1.29% | -2.15% | -0.353%
CCN(CC)CCOC(=O)c1ccc(N)cc1 | 1.14% | -1.44% | 2.21% | 1.17% | 3.11% | 0.874% | 2.07% | 1.58% | 1.31% | 0.856%
O=C(O[C@H]1CN2CCC1CC2)N1CCc2ccccc2[C@@H]1c1ccccc1 | 1.49% | -0.261% | -0.506% | -0.425% | 1.75% | 0.102% | -0.949% | -0.487% | 1.06% | 1.13%
[O-]n1ccccc1=S.[O-]n1ccccc1=S.[Zn+2] | 61.5% | 60.4% | 56.6% | 56.4% | 20.2% | 59.7% | 58.4% | 48.4% | 59.2% | 59.7%
CCOc1ccccc1OC(c1ccccc1)C1CNCCO1 (stereo not given) | 0.58% | 2.23% | -0.477% | 1.96% | 0.0675% | 0.362% | -1.38% | -0.307% | -0.0566% | 0.138%
OCCN1C[C@H](O)[C@@H](O)[C@H](O)[C@H]1CO | 2.17% | 1.74% | 3.33% | 2.76% | 4.58% | 1.44% | 6.31% | 2.25% | 4.59% | 1.39%

— the supplement of paper PMC8253809
